From PubChem BioAssay (NCI)
This is part of a sample that, as a whole, favours compounds with a hit. Of some 83,000 tested, about 20% had one in any assay.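 Growth was measured after 48 h exposure to one concentration of compound in 96-well plates. Values under 10 count as active.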 Unmarked numbers belong to inactive results. Calls of active or inactive are those of the source.

Assays:
Assay in all cases: NCI-60 one-dose screen, 48 h (100 = growth as untreated, 0 = no growth, -100 = all killed)
Conditions in all cases: 10 µM unless noted
T-47D breast = test system: T-47D breast
BT-549 breast = test system: BT-549 breast
MDA-MB-435 melanoma = test system: MDA-MB-435 melanoma
SW-620 colon = test system: SW-620 colon
MCF7 breast = test system: MCF7 breast
HCT-116 colon = test system: HCT-116 colon
HCC-2998 colon = test system: HCC-2998 colon
KM12 colon = test system: KM12 colon

CSc1nc(NCCN2CCOCC2)c(C#N)c(-c2cccc([N+](=O)[O-])c2)n1
growth (T-47D breast): 96.8% | growth (BT-549 breast): 94.2% | growth (MDA-MB-435 melanoma): 104% | growth (SW-620 colon): 99.8% | growth (MCF7 breast): 89.4% | growth (HCT-116 colon): 98.8% | growth (HCC-2998 colon): 112% | growth (KM12 colon): 98.7%

CCC([N+](=O)[O-])S(=O)(=O)c1ccc(C)cc1 (centres undefined)
growth (T-47D breast): 92.6% | growth (BT-549 breast): 109% | growth (MDA-MB-435 melanoma): 113% | growth (SW-620 colon): 104% | growth (MCF7 breast): 101% | growth (HCT-116 colon): 98.7% | growth (HCC-2998 colon): 64.5% | growth (KM12 colon): 136%

Nc1n[nH]c2ccc([C@@H]3Nc4ccc5cn[nH]c5c4[C@H]4C5CCC(C5)[C@@H]34)cc12 (some centres undefined)
growth (T-47D breast): 57.5% | growth (BT-549 breast): 20.9% | growth (MDA-MB-435 melanoma): -47.7% (active) | growth (SW-620 colon): 19% | growth (MCF7 breast): 15.2% | growth (HCT-116 colon): 12.9% | growth (HCC-2998 colon): 24.3% | growth (KM12 colon): 17.6%

COc1ccc(SC2c3cc(OC)c(OC)cc3Oc3nc(N)c(C#N)c(N)c32)cc1 (centres undefined)
growth (T-47D breast): -41.9% (active) | growth (BT-549 breast): -79.1% (active) | growth (MDA-MB-435 melanoma): -84.4% (active) | growth (SW-620 colon): -64.5% (active) | growth (MCF7 breast): -58.9% (active) | growth (HCT-116 colon): -88.6% (active) | growth (HCC-2998 colon): -84.3% (active) | growth (KM12 colon): -79% (active)

COc1cccc(/C=C2\Oc3cc(OCCN4CCCC4)ccc3C2=O)c1
growth (T-47D breast): 91.4% | growth (BT-549 breast): 80.4% | growth (MDA-MB-435 melanoma): 99.5% | growth (SW-620 colon): 86.9% | growth (MCF7 breast): 77.4% | growth (HCT-116 colon): 78% | growth (HCC-2998 colon): 82.6% | growth (KM12 colon): 97.8%

O=C1NC(=Nc2ccc(O)cc2)S/C1=C\c1cccc(Cl)c1
growth (T-47D breast): 76% | growth (BT-549 breast): 64.9% | growth (MDA-MB-435 melanoma): 2.14% (active) | growth (SW-620 colon): 30.7% | growth (MCF7 breast): 18.6% | growth (HCT-116 colon): 24.2% | growth (HCC-2998 colon): 83.8% | growth (KM12 colon): 21.9%

CCOC(=O)n1cc(-c2nonc2-c2cn(C)c3ncccc23)c2cc(F)ccc21
growth (T-47D breast): 10.4% | growth (BT-549 breast): 93.1% | growth (MDA-MB-435 melanoma): 94.7% | growth (SW-620 colon): 89.5% | growth (MCF7 breast): 27.2% | growth (HCT-116 colon): 69.5% | growth (HCC-2998 colon): 86.4% | growth (KM12 colon): 73.5%

COc1ccc2[nH]cc(-c3noc(C(=O)c4cn(C)c5ccc(F)cc45)n3)c2c1
growth (T-47D breast): 83.8% | growth (BT-549 breast): 88.9% | growth (MDA-MB-435 melanoma): 102% | growth (SW-620 colon): 95.1% | growth (MCF7 breast): 58.8% | growth (HCT-116 colon): 101% | growth (HCC-2998 colon): 101% | growth (KM12 colon): 92.6%

CN(C)c1ccc(N=Nc2ccccn2)c(O)c1
growth (T-47D breast): 31.4% | growth (BT-549 breast): 37% | growth (MDA-MB-435 melanoma): 33.1% | growth (SW-620 colon): 26.5% | growth (MCF7 breast): 17.3% | growth (HCT-116 colon): 24.7% | growth (HCC-2998 colon): 33.6% | growth (KM12 colon): 24.5%

CNC(=O)c1cc(Oc2ccc(NC(=O)Nc3ccc(Cl)c(SC)c3)c(F)c2)ccn1
growth (T-47D breast): -3.32% (active) | growth (BT-549 breast): 64.7% | growth (MDA-MB-435 melanoma): 32.6% | growth (SW-620 colon): 67.5% | growth (MCF7 breast): 30% | growth (HCT-116 colon): 30.8% | growth (HCC-2998 colon): 51.3% | growth (KM12 colon): 29.3%

O=c1ccccc(-c2ccc(-c3ccco3)cc2)c1O
growth (T-47D breast): 28.7% | growth (BT-549 breast): 28.1% | growth (MDA-MB-435 melanoma): 26.3% | growth (SW-620 colon): 27.8% | growth (MCF7 breast): 15.3% | growth (HCT-116 colon): 21.8% | growth (HCC-2998 colon): 41.1% | growth (KM12 colon): 23%

COc1ccc(CCNc2nc3c(c(=O)n(Cc4ccc(Br)cc4)c(=O)n3C)n2C)cc1OC
growth (T-47D breast): 66.2% | growth (BT-549 breast): 86.5% | growth (MDA-MB-435 melanoma): 99.2% | growth (SW-620 colon): 99.5% | growth (MCF7 breast): 94.4% | growth (HCT-116 colon): 90.5% | growth (HCC-2998 colon): 101% | growth (KM12 colon): 100%

CSc1ccc(-c2ccccc(=O)c2O)cc1
growth (T-47D breast): 27% | growth (BT-549 breast): 29.7% | growth (MDA-MB-435 melanoma): 23.5% | growth (SW-620 colon): 29.2% | growth (MCF7 breast): 15.8% | growth (HCT-116 colon): 20% | growth (HCC-2998 colon): 44% | growth (KM12 colon): 23.1%

Cc1ccc2oc(=O)cc(C3c4ccc([nH]4)C(c4cc(=O)oc5ccc(C)cc45)c4ccc([nH]4)C(c4cc(=O)oc5ccc(C)cc45)c4ccc([nH]4)C(c4cc(=O)oc5ccc(C)cc45)c4ccc3[nH]4)c2c1 (centres undefined)
growth (T-47D breast): -28.5% (active) | growth (BT-549 breast): -49.8% (active) | growth (MDA-MB-435 melanoma): -76.1% (active) | growth (SW-620 colon): -7.64% (active) | growth (MCF7 breast): -20.9% (active) | growth (HCT-116 colon): -78.9% (active) | growth (HCC-2998 colon): -68.9% (active) | growth (KM12 colon): -73.9% (active)

Cn1cc(-c2nonc2-c2cn(C)c3ccc(F)cc23)c2ccccc21
growth (T-47D breast): 37.3% | growth (BT-549 breast): 56.1% | growth (MDA-MB-435 melanoma): -26% (active) | growth (SW-620 colon): 22% | growth (MCF7 breast): 21.3% | growth (HCT-116 colon): 11.6% | growth (HCC-2998 colon): 25.9% | growth (KM12 colon): 14.7%

Cc1ccccc1COc1ccc(-c2ccnn2-c2ccc(Cl)cc2)cc1
growth (T-47D breast): 65.4% | growth (BT-549 breast): 75% | growth (MDA-MB-435 melanoma): 0.81% (active) | growth (SW-620 colon): 29.7% | growth (MCF7 breast): 31.9% | growth (HCT-116 colon): 38.1% | growth (HCC-2998 colon): 89.1% | growth (KM12 colon): 50.7%

CC(C)C1=C[C@@]23CC[C@@H]4[C@](C)(CCC[C@@]4(C)C(=O)N4CCCNCC4)[C@H]2C[C@@H]1[C@H]1C(=O)CCC(=O)[C@H]13
growth (T-47D breast): 100% | growth (BT-549 breast): 104% | growth (MDA-MB-435 melanoma): 109% | growth (SW-620 colon): 105% | growth (MCF7 breast): 90.4% | growth (HCT-116 colon): 103% | growth (HCC-2998 colon): 107% | growth (KM12 colon): 101%

CC(O)CN(CC(C)O)c1ccc2c(c1)Cc1cc([N+](=O)[O-])ccc1-2 (centres undefined)
growth (T-47D breast): 109% | growth (BT-549 breast): 101% | growth (MDA-MB-435 melanoma): 98.7% | growth (SW-620 colon): 99% | growth (MCF7 breast): 99.2% | growth (HCT-116 colon): 89.6% | growth (HCC-2998 colon): 95.1% | growth (KM12 colon): 85.3%

CC(=O)Nc1ccc(S(=O)(=O)Nc2cccc(-c3nc(-c4ccc(NC(=O)c5cccnc5)cc4Cl)no3)c2)cc1
growth (T-47D breast): 14% | growth (BT-549 breast): 33.3% | growth (MDA-MB-435 melanoma): 6.69% (active) | growth (SW-620 colon): 29.5% | growth (MCF7 breast): 17.1% | growth (HCT-116 colon): 30.4% | growth (HCC-2998 colon): 69.1% | growth (KM12 colon): 28.7%

Cc1cc2nc3[nH]c4ccccc4c3nc2cc1C
growth (T-47D breast): 58.9% | growth (BT-549 breast): 92.4% | growth (MDA-MB-435 melanoma): 120% | growth (SW-620 colon): 73.3% | growth (MCF7 breast): 48.2% | growth (HCT-116 colon): 46.1% | growth (HCC-2998 colon): 98.4% | growth (KM12 colon): 77.9%

COc1cc(/C=C/c2cc(/C=C/c3ccc(O)c(OC)c3)n(-c3c(Cl)cccc3Cl)c(=O)n2)ccc1O
growth (T-47D breast): 24.1% | growth (BT-549 breast): 15.2% | growth (MDA-MB-435 melanoma): 4.57% (active) | growth (SW-620 colon): 10.4% | growth (MCF7 breast): 13.7% | growth (HCT-116 colon): 4.63% (active) | growth (HCC-2998 colon): 41.8% | growth (KM12 colon): 12.1%

O=C(Cc1ccc(/C=C/C(=O)c2ncc[nH]2)cc1)Nc1ccc(F)cc1
growth (T-47D breast): 19.3% | growth (BT-549 breast): 22.4% | growth (MDA-MB-435 melanoma): 32.6% | growth (SW-620 colon): 4.06% (active) | growth (MCF7 breast): 11.3% | growth (HCT-116 colon): 26.8% | growth (HCC-2998 colon): 79.7% | growth (KM12 colon): 8.05% (active)

CN(C)c1ccc(NC(=O)c2ccc(/C=C/C(=O)c3ncc[nH]3)cc2)cc1
growth (T-47D breast): 46.6% | growth (BT-549 breast): 63.1% | growth (MDA-MB-435 melanoma): 51.7% | growth (SW-620 colon): 21.1% | growth (MCF7 breast): 12.1% | growth (HCT-116 colon): 46.4% | growth (HCC-2998 colon): 87.9% | growth (KM12 colon): 10.2%

CCCCCCN(CCCCCC)CCC(O)c1ccc2ccccc2c1 (centres undefined)
growth (T-47D breast): 34.4% | growth (BT-549 breast): 74.7% | growth (MDA-MB-435 melanoma): 68.3% | growth (SW-620 colon): 48.2% | growth (MCF7 breast): 26.6% | growth (HCT-116 colon): 24.3% | growth (HCC-2998 colon): 44.6% | growth (KM12 colon): 56.2%

CCc1c(Nc2ccccc2C)nc(N)[nH]c1=O
growth (T-47D breast): 114% | growth (BT-549 breast): 102% | growth (MDA-MB-435 melanoma): 106% | growth (SW-620 colon): 106% | growth (MCF7 breast): 97% | growth (HCT-116 colon): 98.4% | growth (HCC-2998 colon): 101% | growth (KM12 colon): 104%

COc1ccc(/C=C/c2nc(-c3n[nH]c(=O)n3-c3ccccc3)c3ccccc3n2)cc1
growth (T-47D breast): 89.3% | growth (BT-549 breast): 111% | growth (MDA-MB-435 melanoma): 99.4% | growth (SW-620 colon): 89.6% | growth (MCF7 breast): 90.6% | growth (HCT-116 colon): 104% | growth (HCC-2998 colon): 112% | growth (KM12 colon): 94.2%

CCn1c(Cc2ccccc2Nc2c(Cl)cccc2Cl)nnc1SCC(=O)NN1C(=O)/C(=C/c2cc(OC)c(O)c(OC)c2)SC1=S
growth (T-47D breast): 24.4% | growth (BT-549 breast): 50% | growth (MDA-MB-435 melanoma): -46.5% (active) | growth (SW-620 colon): 21.2% | growth (MCF7 breast): 16.9% | growth (HCT-116 colon): 11.5% | growth (HCC-2998 colon): 56.9% | growth (KM12 colon): 18%

Cc1cc(Nc2ccc(C)c(Cl)c2)n2nc(C(F)(F)F)nc2n1
growth (T-47D breast): -0.705% (active) | growth (BT-549 breast): 69.6% | growth (MDA-MB-435 melanoma): 34.5% | growth (SW-620 colon): 40.6% | growth (MCF7 breast): 77.9% | growth (HCT-116 colon): 18.5% | growth (HCC-2998 colon): 74.5% | growth (KM12 colon): 62%
